Here are results for 30 compounds from the supplement of paper PMC13380429.

SMILES strings stand for the structures.

The subject of test [1] is Vero E6 infected with SARS-CoV-2. In words: morphology score (similarity to uninfected cells); higher = more like uninfected cells. The note with it: 24 h.
The test system is the same in test [2]. In words: SARS-CoV-2 infection rate relative to infected DMSO; higher = more infection, active = 60 or less. To be noted: 24 h.

On to `CN(C)CCC=C1c2ccccc2C=Cc2ccccc21` [cyclobenzaprine] (10 µM), for which the morphology score in test [1] was found to be 0.228. In test [2], the SARS-CoV-2 infection rate is 78% (inactive).
The matching figures for `CC(C)N1CCN(c2ccc(OCC3COC(Cn4cncn4)(c4ccc(Cl)cc4Cl)O3)cc2)CC1` (stereo not given) [terconazole] (0.833333 µM): -0.0821 and 106% (inactive).
For the compound `CC(C)NC(=O)N1CC[C@H](NC2=Nc3cc(F)ccc3N(CC(F)F)c3ccc(Cl)cc32)C1` (0.833333 µM), in test [1], the morphology score was determined as 0.0642. Besides, the SARS-CoV-2 infection rate in test [2] was 89% (inactive).
`CN(C)C(=O)COC(=O)Cc1ccc(OC(=O)c2ccc(NC(=N)N)cc2)cc1` [camostat-mesilate] (10 µM) had a morphology score in test [1] of 0.0997. Further, the SARS-CoV-2 infection rate in test [2] was 114% (inactive).
The like results for `CC(C)C[C@H](NC(=O)CNC(=O)c1cc(Cl)ccc1Cl)B1OC(=O)C(CC(=O)O)(CC(=O)O)O1` [ixazomib-citrate] (0.833333 µM) were, in that order, 0.101 and 106% (inactive).
In test [1], `Oc1c(Cl)cc(Cl)c2cccnc12` [chloroxine] (10 µM) displayed a morphology score of -0.0551. Moreover, the SARS-CoV-2 infection rate in test [2] was 98.5% (inactive).
The like results for `C[n+]1ccc(C(=O)NCc2ccccc2)cc1` [enisamium-iodide] (10 µM) were, in that order, 0.172 and 90% (inactive).
Consider `COC(=O)[C@]12CCC(C)(C)C[C@H]1[C@H]1C(=O)C=C3[C@@]4(C)C=C(C#N)C(=O)C(C)(C)[C@@H]4CC[C@@]3(C)[C@]1(C)CC2` [Bardoxolone Methyl] (10 µM), for which the morphology score in test [1] is -0.259. The SARS-CoV-2 infection rate in test [2] was 107% (inactive).
The matching figures for `Cn1cnc2c(F)c(Nc3ccc(Br)cc3F)c(C(=O)NOCCO)cc21` [binimetinib] (0.833333 µM): -0.00339 and 110% (inactive).
As for `CN(C)C/C=C/C(=O)Nc1ccc(C(=O)Nc2cccc(Nc3ncc(Cl)c(-c4c[nH]c5ccccc45)n3)c2)cc1` (10 µM), the morphology score in test [1] was -0.108. Further, the SARS-CoV-2 infection rate in test [2] is 94% (inactive).
With `CO[C@H]1/C=C\C=C(/C)C(=O)NC2=CC(=O)C(NCCN(C)C)=C(C[C@@H](C)C[C@H](OC)[C@H](O)[C@@H](C)/C=C(\C)[C@@H]1OC(N)=O)C2=O` [alvespimycin] (10 µM), the morphology score in test [1] was found to be 0.255. The SARS-CoV-2 infection rate in test [2] is 91% (inactive).
The matching figures for `CCn1c(-c2nonc2N)nc2c(C#CC(C)(C)O)ncc(OC[C@H]3CCCNC3)c21` (10 µM): 0.337 and 105% (inactive).
In test [1], `CC(=O)O[C@@H]1CC[C@@]2(C)[C@@H](CC[C@]3(C)[C@@H]2C(=O)C=C2[C@@H]4[C@@H](C)[C@H](C)CC[C@]4(C)CC[C@]23C)[C@@]1(C)C(=O)O` [acetyl-11-keto-beta-boswellic-acid] (10 µM) registered a morphology score of 0.104. Further, the SARS-CoV-2 infection rate in test [2] was 105% (inactive).
In test [1], `OCCN1CCN(CCCN2c3ccccc3Sc3ccc(Cl)cc32)CC1` [perphenazine] (0.833333 µM) gave a morphology score of -0.0186. Further, the SARS-CoV-2 infection rate in test [2] is 109% (inactive).
The like results for `CCCN(CCC)C(=O)C1=Cc2ccc(-c3ccc(C(=O)N4CCCC4)cc3)cc2N=C(N)C1` [motolimod] (10 µM) were, in that order, 0.14 and 93% (inactive).
`CNC(=O)N(C)N=O` [nitrosodimethylurea] (10 µM) showed a morphology score in test [1] of 0.0639. Moreover, the SARS-CoV-2 infection rate in test [2] was 106% (inactive).
The matching figures for `Cc1cc(C)c(NC(=O)N(Cc2ccc3c(c2)Cc2ccccc2-3)C2CCCCCC2)c(C)c1` (10 µM): -0.179 and 106% (inactive).
The matching figures for `COc1cccc([C@@H](C)NCCCc2ccccc2Cl)c1` [tecalcet] (10 µM): 0.534 and 50.5% (active).
In turn, `Cc1ccc(C[N+](C)(C)C)o1` [5-methylfurmethiodide] (10 µM) had a morphology score in test [1] of -0.123. The SARS-CoV-2 infection rate in test [2] was 117% (inactive).
The matching figures for `O=C(Nc1ccc(O)cc1)c1ccccc1O` [N-salicoylaminophenol] (10 µM): 0.168 and 102% (inactive).
The matching figures for `CCn1ccnc1CC1COc2ccccc2O1` (stereo not given) [imiloxan] (10 µM): -0.00924 and 99% (inactive).
In turn, `C[C@]12CC[C@@H]3c4ccc(O)cc4CC[C@H]3[C@@H]1CCC2=O` [estrone] (10 µM) returned a morphology score in test [1] of -0.145. Besides, the SARS-CoV-2 infection rate in test [2] was 108% (inactive).
The like results for `CC(C)NCC(O)COc1ccc(COCCOC(C)C)cc1` (stereo not given) [bisoprolol] (10 µM) were, in that order, -0.0255 and 106% (inactive).
In test [1], `CN(C)CC/C=C1\c2ccccc2CSc2ccccc21` [dosulepin] (10 µM) returned a morphology score of 0.188. Besides, the SARS-CoV-2 infection rate in test [2] is 99.5% (inactive).
The like results for `C=C[C@H]1CN2CC[C@H]1C[C@H]2[C@H](O)c1ccnc2ccccc12` [cinchonidine] (10 µM) were, in that order, -0.111 and 112% (inactive).
Take `CC(C[N+](C)(C)C)OC(N)=O` (stereo not given) [bethanechol] (10 µM): the morphology score in test [1] came to 0.0417. In addition, the SARS-CoV-2 infection rate in test [2] was 106% (inactive).
Consider `Clc1ccc(CCCOCCCN2CCCCC2)cc1` [pitolisant] (10 µM), for which, in test [1], the morphology score turned out to be 0.243. Moreover, the SARS-CoV-2 infection rate in test [2] is 81% (inactive).
Compound `N#CN1CCCC1` [pyrrolidine-1-carbonitrile] (10 µM) yielded a morphology score in test [1] of 0.254. Moreover, the SARS-CoV-2 infection rate in test [2] is 92% (inactive).
In test [1], `CN1CC[C@H](c2c(O)cc(O)c3c(=O)cc(-c4ccccc4Cl)oc23)[C@H](O)C1` [alvocidib] (10 µM) returned a morphology score of -0.17. In addition, the SARS-CoV-2 infection rate in test [2] was 108% (inactive).
In the case of `O=C(Nc1cc(C(F)(F)F)cc(C(F)(F)F)c1)Nc1c(Br)cc(Br)cc1-c1nnn[nH]1` (10 µM), the morphology score in test [1] worked out at 0.192. In test [2], the SARS-CoV-2 infection rate is 104% (inactive).
